Measured values as given in PubChem BioAssay (NCATS).
Results filed as inconclusive are left out. The source made the active and inactive calls. Calls follow the shape of the dose curve; as a rule, active = well fitted curve in the direction sought with a large enough effect; inconclusive = small, poorly fitted or top-dose-only effect, or another doubt; inactive = no such curve, though single readings can be large; an effect the other way counts as inactive or inconclusive.

Columns and labels:
[1] = OV-KATE Cancer Cell Toxicity qHTS against the NCATS CANVASS Library (AID 1347345); also: potency is read from the fitted curve at half-maximal effect
How it was run: (§1)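 Cells were seeded at 1000 per well, allowed 4 h at 37 degrees C/5% CO2, then pin-treated with an 11-point compound series. After 72 h, viability was read as CellTiter-Glo luminescence following 15min at room temperature.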

[2] = UWB1.289 Cancer Cell Toxicity qHTS against the NCATS CANVASS Library (AID 1347347); also: nearly all actives have a fitted effect of over 60% in size; also: potency is read from the fitted curve at half-maximal effect
How it was run: as §1

[3] = SW1088 Cancer Cell Toxicity qHTS against the NCATS CANVASS Library (AID 1347350); also: nearly all actives have a fitted effect of over 75% in size; also: potency is read from the fitted curve at half-maximal effect
How it was run: as §1

[4] = U-118MG Cancer Cell Toxicity qHTS against the NCATS CANVASS Library (AID 1347351); also: potency is read from the fitted curve at half-maximal effect
How it was run: as §1

[5] = COV-362 Cancer Cell Toxicity qHTS against the NCATS CANVASS Library (AID 1347352); also: potency is read from the fitted curve at half-maximal effect
How it was run: (§2)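 Toxicity was measured as CellTiter-Glo luminescence after 72 h exposure to an 11-point compound series. Compound was added to 1000 cells/well 4 h after seeding.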

[6] = UWB1.289-WTBRCA1 Cancer Cell Toxicity qHTS against the NCATS CANVASS Library (AID 1347354)
How it was run: as §2

[7] = HEK-293 Cancer Cell Toxicity qHTS against the NCATS CANVASS Library (AID 1347355); also: nearly all actives have a fitted effect of over 65% in size; also: potency is read from the fitted curve at half-maximal effect
How it was run: as §2

[8] = KB-8-5-11 Cancer Cell Toxicity qHTS against the NCATS CANVASS Library (AID 1347364); also: nearly all actives have a fitted effect of over 75% in size; also: potency is read from the fitted curve at half-maximal effect
How it was run: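 Viability read as CellTiter-Glo luminescence after 72 h at 37 °C, 5% CO2. 11-point compound series on 500 KB-8-5-11 cells/well in DMEM/10% FBS. Follow-up plating included 1 uM tariquidar in the medium.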

[9] = SDT Cancer Cell Toxicity qHTS against the NCATS CANVASS Library (AID 1347365); also: nearly all actives have a fitted effect of over 60% in size; also: potency is read from the fitted curve at half-maximal effect
How it was run: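 Cytotoxicity taken from CellTiterGlo ATP luminescence after 72 hr at 37C, 5% CO2. Canine glioma line SDT, 500 cells/well, treated at 11 concentrations; bortezomib dose series as control.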

[10] = target: Nuclear receptor subfamily 1 group I member 3 (Homo sapiens) (UniProt Q14994); assay: qHTS for Constitutive Androstane Receptor (CAR) Antagonist screened against the NCATS CANVASS Library (AID 1347372);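 also: cells stimulated with 50 nM CITCO agonist so inhibition reflects antagonism; series mostly up to about 46 µM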
How it was run: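 Antagonist mode: compound added alongside 50 nM CITCO to HepG2-hCAR-CYP2B6 reporter cells, 24hr at 37C. Viability by CellTiter-Fluor fluorescence, then CAR-driven luciferase by ONE-Glo luminescence.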

[11] = target: Nuclear receptor subfamily 1 group I member 3 (Homo sapiens) (UniProt Q14994); assay: qHTS for Constitutive Androstane Receptor (CAR) Agonist screened against the NCATS CANVASS Library (AID 1347373);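 also: every well also contained 1.5 µM PK11195 alongside the test compound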
How it was run: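 Agonist mode with 1.5uM PK11195 present: compounds for 24hr on HepG2-hCAR-CYP2B6 cells. CellTiter-Fluor fluorescence (ex 405, em 540 nm) gives viability; ONE-Glo luminescence reports CAR activation.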

[12] = qHTS for Hypoxia signaling pathway (HIF-1) agonists against the NCATS CANVASS Library (AID 1347375)
How it was run: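 Beta-lactamase reporter under HRE control in ME-180 cells; compounds (11-point qHTS series) added after 5 hrs plating, then 17 hrs at 37C. FRET substrate read after 2 hr; same-well CellTiter-Glo luminescence gave viability and normalization.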

[13] = DH5-alpha competent E. coli microbial cell viability qHTS against the NCATS CANVASS Library (AID 1347377); settings: outcome: dose series up to 46.1 µM unless noted
How it was run: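 Bacterial viability as ATP-dependent luminescence (BacTiter-Glo), read after overnight 37 °C exposure of DH5-alpha competent E. coli to compounds in 11-point titration.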

[14] = Secretion counterscreen for inhibitors of the SERCaMP assay screened against the NCATS CANVASS Library (AID 1347390);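 also: light from luciferase secreted into medium read as a measure of general secretion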; also: potency is read from the fitted curve at half-maximal effect
How it was run: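 SH-SY5Y cells with constitutively secreted GLuc reporter, 1000 cells/well, treated 20 h at 37C with compounds at 0.001 - 77 uM final; secreted luciferase read as luminescence after coelenterazine; Brefeldin A as positive control.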

[15] = qHTS for inhibitors of ER calcium dysfunction: SERCaMP assay screened against the NCATS CANVASS Library (AID 1347393); also: nearly all actives have a fitted effect of over 40% in size; also: potency is read from the fitted curve at half-maximal effect
How it was run: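 Thapsigargin-induced ER calcium depletion drives GLuc-SERCaMP secretion from SH-SY5Y cells; compounds given 16 h beforehand were scored by lowered coelenterazine luminescence after 4 h challenge.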

[16] = qHTS for inhibitors of Wild type Zika virus screened against the NCATS CANVASS Library (AID 1347396);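 also: ATP luminescence of surviving cells so rescue from viral cell killing; series mostly up to about 46 µM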
How it was run: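 Vero 766 cells, 1000/well, o/n attach; cpds pin-transferred (11-pt qHTS); WT Zika added; 72 h, 37C, 5% CO2; CellTiter Glo lumi. Uninfected + vehicle = 100% inhibition.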

[17] = qHTS for ATAD5 Agonist screened against the NCATS CANVASS Library (AID 1347367);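 also: luciferase reporter driven by ATAD5 which rises upon DNA damage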; also: potency is read from the fitted curve at half-maximal effect
How it was run: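 Luciferase reporter under ATAD5 control, stably integrated in HEK293T cells (2000/well). Compounds (11 points) incubated 16 h at 37C; viability read first by CellTiter-Fluor, then luminescence reporting ATAD5 activation. MMS positive control.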

[18] = Panc-1005 Cancer Cell Toxicity qHTS against the NCATS CANVASS Library (AID 1347349); also: nearly all actives have a fitted effect of over 60% in size; also: potency is read from the fitted curve at half-maximal effect
How it was run: as §1

[19] = qHTS for Hypoxia signaling pathway (HIF-1) antagonists against the NCATS CANVASS Library (AID 1347374); also: nearly all actives have a fitted effect of over 60% in size; also: potency is read from the fitted curve at half-maximal effect
How it was run: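 Antagonism scored as loss of CoCl2-driven (60 uM stock added) HRE beta-lactamase signal, read by CCF4 FRET at 460/530 nm. Compounds were tested in an 11-point series on ME-180 reporter cells for 17 hrs at 37C, with parallel CellTiter-Glo cytotoxicity.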

[20] = HPAF-II Cancer Cell Toxicity qHTS against the NCATS CANVASS Library (AID 1347346); also: potency is read from the fitted curve at half-maximal effect; nearly all actives have a fitted effect of over 55% in size
How it was run: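 Cytotoxicity read-out was CellTiter-Glo luminescence after 72 h at 37 degrees C exposure of HPAF-II cells (1000/well) to compounds in an 11-point titration.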

Measured: Potency

Chain of Nuclear receptor subfamily 1 group I member 3 (Homo sapiens) (Q14994 whole entry, looked up): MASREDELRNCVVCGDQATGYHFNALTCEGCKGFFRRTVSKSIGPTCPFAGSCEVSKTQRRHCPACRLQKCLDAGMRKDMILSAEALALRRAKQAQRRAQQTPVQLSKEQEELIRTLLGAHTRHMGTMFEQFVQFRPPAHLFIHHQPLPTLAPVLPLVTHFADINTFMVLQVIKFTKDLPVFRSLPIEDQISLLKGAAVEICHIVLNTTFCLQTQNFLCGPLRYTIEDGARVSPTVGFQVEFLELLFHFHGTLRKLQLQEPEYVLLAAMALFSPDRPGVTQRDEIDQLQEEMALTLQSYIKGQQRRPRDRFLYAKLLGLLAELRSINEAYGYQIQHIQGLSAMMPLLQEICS

C[n+]1cc2cc(C(N)=O)[nH]c3c(=N)c(Cl)c(N)c1c23
active: [9] 16.6 µM
not listed: [17] | [18] | [19] | [20]
inactive: all other assays above

CC[C@H]1[C@H](C)[C@H](c2cc(OC)c(OC)cc2OC)[C@@H](C)[C@H](c2cc(OC)c(OC)cc2OC)[C@@]12C=C(OC)C(=O)C=C2OC
active: [3] 18.8 µM | [7] 18.7 µM
inactive: [1] | [6] | [17] | [10] | [11] | [13] | [14] | [16]

CN1CC[C@]2(c3cccc4c3N[C@H]3N(C)CC[C@@]43[C@]34CCN(C)[C@H]3Nc3ccccc34)c3ccccc3N[C@H]12
active: [1] 18.8 µM | [2] 18.8 µM | [18] 21.1 µM | [4] 7.49 µM | [5] 14.9 µM | [7] 7.43 µM | [8] 18.7 µM | [9] 4.18 µM | [14] 19.3 µM
inactive: [17] | [13]

C/C(=C\CC[C@@H](C)[C@H]1CC[C@]2(C)C3=CCC4C(C)(C)[C@@H](O)C[C@@H](O)[C@]4(C)C3[C@H](O)C[C@@]12C)CO (stereo partly specified)
inactive: [1] | [4] | [6] | [9] | [17] | [11] | [12] | [14]
active: [19] 14.9 µM

C/C=C/C1C=CC2CC(C)CC(C)C2C1C(=O)CC(=O)NC(CO)C/C=C/CCCCC (stereo unspecified)
inactive: [4] | [6] | [10] | [11] | [12] | [16]
active: [1] 10.6 µM | [3] 14.9 µM | [9] 1.48 µM | [19] 29.8 µM | [15] 6.09 µM

C/C=C(/C)c1c(Cl)c(O)c(C)c2c1Oc1c(Cl)c(O)c(Cl)c(C)c1C(=O)O2
active: [3] 18.8 µM | [19] 10.6 µM
not listed: [2] | [8] | [9] | [13] | [16] | [20]
inactive: all other assays above

COc1cc(O)c(C(=O)[C@@H]2[C@H](CC=C(C)C)C(C)=CC[C@H]2c2ccccc2)c(O)c1
active: [20] 13.3 µM | [2] 13.3 µM | [18] 9.43 µM | [3] 5.95 µM | [4] 7.49 µM | [7] 20.9 µM | [8] 16.6 µM
inactive: [17] | [11]

C=C1CC[C@@H](O[C@H]2C[C@@](O)([C@H](C)NC(=O)c3[nH]c(C)c(Cl)c3Cl)[C@H](O)[C@@H](C)O2)[C@@H]2C=C[C@H](C)C(/C(O)=C3/C(=O)[C@H](C(C)C)N([C@@H]4O[C@H](C)[C@H](OC(N)=O)[C@H](OC(C)=O)[C@@H]4OC)C3=O)[C@@H]12 (stereo partly specified)
active: [3] 5.95 µM | [19] 16.7 µM
not listed: [2] | [13] | [18] | [20]
inactive: all other assays above

C/C=C(/C)c1cc(O)c(C)c2c1Oc1cc(O)cc(C)c1C(=O)O2
not listed: [2] | [3] | [8] | [14] | [15] | [17] | [19] | [20]
inactive: all other assays above

CCC(=O)CCCCC[C@@H]1NC(=O)[C@H]2CCCCN2C(=O)[C@H](C(C)C)NC(=O)[C@H](Cc2cn(OC)c3ccccc23)NC1=O
inactive: [19] | [12] | [14] | [15]
active: [20] 2.98 µM | [2] 7.47 µM | [18] 4.21 µM | [3] 13.3 µM | [4] 3.75 µM | [5] 18.8 µM | [7] 5.26 µM | [9] 7.43 µM | [17] 3.31 µM

COC12OC1(C13OC1(OC)C(=O)c1cc4cc(C)oc(=O)c4c(O)c1C3O)C(O)c1c(cc3cc(C)oc(=O)c3c1O)C2=O (stereo unspecified)
active: [3] 18.8 µM | [19] 14.9 µM
not listed: [16] | [20]
inactive: all other assays above

C=C[C@@]1(C)CC[C@@H]([C@H](C)C(=O)/C=C/C(C)(C)O)O1
inactive: [1] | [3] | [4] | [6] | [17] | [10] | [13] | [14] | [16]
active: [7] 26.4 µM

C=C1CC[C@@H](Br)C(C)(C)[C@]12CC=C(C)C(=O)C2
not listed: [3] | [11] | [13] | [15] | [17] | [20]
inactive: all other assays above

CC(C)[C@]12CC[C@@]3(C)[C@H](C)CC[C@H](O)[C@@]3(CC1)c1cc3c(cc12)[nH]c1ccccc13
not listed: [2] | [3] | [7] | [8] | [15] | [18] | [20]
inactive: all other assays above
